Screens: PubChem, several laboratories
WNV NS2B-NS3 inh: inhibitors of West Nile virus NS2B-NS3 protease; P06935; WNV NS2B-NS3 protease, fluorogenic substrate Ex360/Em465; hits give low values; z-score (no concentration beside the values); 65,000 compounds, 0.18% hits; in the data active = z-score below about -3
D1 mod: D1 dopamine receptor (human) allosteric modulation. P21728. HEK293 D1, CRE-luciferase, dopamine EC30 potentiation; actives deviate in either direction. B-score at 10 µM. 58,000 compounds, 5.9% hits. AID 641;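 active = luminescence count or its row- and column-corrected plate score outside the 99.7% band of the plate's sample wells, on either side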
Target sequence (P21728 whole entry, looked up): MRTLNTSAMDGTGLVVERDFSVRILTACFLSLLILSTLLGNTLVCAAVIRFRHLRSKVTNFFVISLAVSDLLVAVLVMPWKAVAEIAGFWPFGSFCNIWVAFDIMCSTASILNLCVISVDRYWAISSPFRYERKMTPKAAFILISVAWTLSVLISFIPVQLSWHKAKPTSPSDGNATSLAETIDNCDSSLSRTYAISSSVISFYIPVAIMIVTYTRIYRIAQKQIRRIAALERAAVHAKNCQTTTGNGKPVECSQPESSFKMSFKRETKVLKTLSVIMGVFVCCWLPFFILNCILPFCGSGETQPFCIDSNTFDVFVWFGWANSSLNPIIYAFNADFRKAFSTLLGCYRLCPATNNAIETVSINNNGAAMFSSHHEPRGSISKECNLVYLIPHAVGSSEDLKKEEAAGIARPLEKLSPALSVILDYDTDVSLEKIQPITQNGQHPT
Htt clearance: mutant huntingtin protein clearance; HeLa Exon1htt(103Q)mCFP, aggregate imaging; zero = plate's median compound well; inhibition, % at 1.5 µM; 47,000 compounds, 0.42% hits; AID 853;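 active = inhibition of aggregate fluorescence above about 70%, also judged a hit by eye on the cell image, limit read from the data, passing the limit was not always enough; inconclusive = no rule stated for this call; inactive = not judged a hit on image review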;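 also: cells exposed to compound for three days before fixation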
M1 agonist: M1 muscarinic receptor agonism; 64,000 compounds, 3% hits; AID 626; CHO-M1 cells, Fluo-4 calcium fluorescence, agonist mode; hits give high values; B-score at 10 µM;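 active = fluorescence rise, raw or as B-score row- and column-corrected plate score, outside the 99.7% band of its plate's samples, either direction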
M1 antag: M1 muscarinic receptor (rat) antagonism | P08482 | CHO-M1 cells, Fluo-4 calcium, ACh EC80 antagonist mode; hits give low values | B-score at 10 µM | 64,000 compounds, 3.4% hits;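 active = calcium fluorescence response, raw or row-and-column corrected B-score, differing from the plate sample mean either way at a set confidence level, mostly lower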
M1 antag confirm: M1 muscarinic receptor (rat) antagonism, confirmed. CHO-M1 cells, Fluo-4 calcium, ACh EC80 antagonism; hits give low values. 1,700 compounds, 43% hits. calcium response (max-min fluorescence) at 10 µM. shares compounds with M1 antag;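 active = calcium response below the same-plate mean of wells given acetylcholine alone at its 80%-effect dose, minus 3 SD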;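 also: raw fluorescence intensity difference in arbitrary instrument units and not normalized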
mGluR4 antag: acts on human mGluR4 in M1 antagonist selectivity test; shares compounds with M1 antag; AID 678; CHO-mGluR4 calcium flux, Fluo-4 fluorescence, glutamate EC80; hits give low values; 1,700 compounds, 0.9% hits; fluorescence response (max-min) at 10 µM;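 active = fluorescence response below the plate's average for near-maximal glutamate wells, less 3 SD of those wells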;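 also: raw unnormalized fluorescence span taken in the window right after glutamate addition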
Starred values were filed as active, the others as inactive; ? = inconclusive; · = no result shown. Compounds with a hit are over-represented: about 8.9% of the library has one in this group of screens.

SMILES	WNV NS2B-NS3 inh	D1 mod	Htt clearance	M1 agonist	M1 antag	M1 antag confirm	mGluR4 antag
CCOC(=O)c1cc(C#N)c(SCc2ccc(C#N)cc2)nc1C	-2.17	1.4	29.5	0.0966	0.0968	·	·
Cc1ccc(-n2ncc3c(NCc4cccnc4)ncnc32)c(C)c1	0.81	·	·	2.02	0.767	·	·
O=C(O)C1CCC(=O)N1C1c2ccccc2Oc2ccccc21 (stereo not given)	-0.85	·	-288.8	0.292	-0.798	·	·
O=C(CN1C(=O)c2ccccc2C1=O)OCN1C(=O)c2ccccc2C1=O	-0.3	·	·	-0.148	0.608	·	·
CN1CCN(c2oc(-c3ccco3)nc2S(=O)(=O)c2ccccc2)CC1	-0.06	-1.72	·	0.253	0.161	·	·
COC(=O)c1[nH]c2ccc(Cl)cc2c1NC(=O)CCN1CCN(C2CCCCC2)CC1	1.4	-0.0554	9.9	-0.0201	-9.59*	50.8*	213
CCOC(=O)N1CCC(N2Cc3cccc(C(=O)NCc4ccccn4)c3C2=O)CC1	0.48	0.415	18.7	0.676	-2.5*	500*	247
O=S(=O)(NCc1ccccc1)c1ccc(S(=O)(=O)N(Cc2ccccn2)Cc2ccco2)cc1	1.26	-0.372	-7.7	0.00172	0.204	·	·
CC1Cc2ccccc2N1C(=O)COc1nc2ccccc2nc1N1CCOCC1 (stereo not given)	1.32	0.52	·	0.0838	0.0766	·	·
O=C(C1CCC1)N1CCc2cc(S(=O)(=O)NC3CCCC3)ccc21	-0.16	1.57	?	-0.946	-15*	580	209
Cc1ccc(-n2nnc3c(SCC(=O)NCC4CCCO4)ncnc32)cc1 (stereo not given)	-0.6	·	18.3	1.52	-2.39*	569	247
O=C(Cn1nc(-c2ccccc2)c2ccccc2c1=O)Nc1ccccn1	-0.49	0.767	10.5	-0.0315	-0.417	·	·
COCCOC(=O)c1[nH]c2c(c1C)C(=O)CC(c1ccco1)C2 (stereo not given)	-0.53	2.99	·	-1.41	-0.0262	·	·
CCN1C(=O)/C(=C\N2CCCCCC2)SC1=S	0.84	·	-20.4	-2.14	-8.72*	16.3*	220
CS(=O)(=O)N1CCN(C(=O)C2c3ccccc3Oc3ccccc32)CC1	-0.51	0.00743	26.9	-0.279	-2.21*	365*	200
CCOC(=O)CC(Nc1nc(N2CCOCC2)nc(N2CCOCC2)n1)c1ccccc1Cl (stereo not given)	-0.1	1.42	-4.0	-0.0503	-11.7*	366*	242
Cc1onc(-c2c(Cl)cccc2Cl)c1C(=O)N1CCc2ccccc21	0.06	-4.8*	-28.1	0.498	-8.3*	120*	226
O=C1N2CCSC2=NC1(NS(=O)(=O)c1ccccc1)C(F)(F)F (stereo not given)	0.58	0.365	-11.3	0.666	0.505	·	·
COCCN(C(=O)C(C)C)c1nnc(-c2ccc(C)cc2)s1	·	·	42.1	·	·	·	·
COc1ccc2cc(CN(Cc3cccnc3)S(=O)(=O)c3ccccc3)c(=O)[nH]c2c1	0.63	-0.0135	0.2	0.94	-2.44*	591	242
Cc1onc(-c2c(F)cccc2Cl)c1C(=O)N1CCc2ccccc2C1	0.04	-3.54*	6.3	0.359	-3.19*	517	233
CCn1c(=O)c(C(=O)Nn2c(C)nc3ccccc3c2=O)c(O)c2ccccc21	-0.99	-0.461	·	0.748	-13.6*	611	192
CN(C)CCCN1C(=O)C(=O)/C(=C(/O)c2ccc(S(=O)(=O)N(C)C)cc2)C1c1ccncc1 (stereo not given)	1.89	-1.01	·	0.0412	-0.804	·	·
CO/N=C(\C(=O)N[C@@H]1C(=O)N2C(C(=O)O)=C(COC(N)=O)CS[C@H]12)c1ccco1	-1.38	·	·	·	·	·	·
CCc1ccccc1NC1c2ccccc2C(=O)N1Cc1ccco1 (stereo not given)	-1.09	-0.00986	·	2.19	-2.16*	458	199
SMILES	WNV NS2B-NS3 inh	D1 mod	Htt clearance	M1 agonist	M1 antag	M1 antag confirm	mGluR4 antag
Cc1ccc2oc(=O)c3cnn(CC(=O)Nc4ccccc4N4CCN(C)CC4)c3c2c1	1.41	-1.36	·	0.0539	-15.9*	252*	259
CCOc1ccccc1NC1c2ccccc2C(=O)N1Cc1ccco1 (stereo not given)	-0.56	·	38.5	0.298	-0.863*	531	247
O=C(CCC1(C(=O)O)CCC(=O)NC1)NCc1ccccc1 (stereo not given)	-0.68	0.0471	·	-0.00741	0.28	·	·
CN1CCN(c2ccc(NC(=O)c3cccc(OCc4ccccc4)c3)cc2)CC1	-0.24	-5.89*	25.2	-0.549	-5.29*	304*	245
COc1cc2c(cc1OC)C(C(=O)Nc1ccc3c(c1)OCCO3)C(c1cccnc1)N(C)C2=O (stereo not given)	2.45	0.335	8.3	·	·	·	·
CCCn1nc(C(=O)NCCc2ccc(S(N)(=O)=O)cc2)c2ccccc2c1=O	1.81	-0.274	53.8	-0.164	0.817	·	·
Cc1ccc(NC(=O)NC(=O)CN2C(=O)NC3(CCCCCCC3)C2=O)c(C)c1	-0.08	-0.0118	-18.5	-0.119	-2.21*	588	164
CN(C)/C=C1\C(=O)Nc2ccccc21	·	·	25.7	·	·	·	·
CN(C(=O)c1cccc(C#N)c1)c1nnc(C2CCCO2)s1 (stereo not given)	0.51	·	3.6	-1.09	-4.54*	638	248
O=C(CN1C(=O)C2CC=CCC2C1=O)NC1=NCCS1 (stereo not given)	0.41	0.692	·	-0.467	0.214	·	·
O=C(CC1Nc2ccccc2NC1=O)NC1CCCCC1 (stereo not given)	-0.51	-0.0311	·	-1.15	0.356	·	·
CC(C)(C)c1ccccc1OCC(=O)NCCC(=O)O	-0.19	0.0284	·	-0.728	-2.84*	673	237
CCOC(=O)C1CCCN(c2nc3ccccc3nc2C(C#N)C(=O)OC(C)C)C1 (stereo not given)	0.36	0.646	·	2.16	-0.124	·	·
COc1cc(-c2cc(C(=O)N3CCN(c4ccccn4)CC3)c3ccccc3n2)cc(OC)c1OC	0.45	-3.97*	·	4.55	-3.77*	697	213
Cc1oc(-c2cccc(Cl)c2)nc1CN1CCC(C(=O)NCc2ccco2)CC1	0.02	0.401	·	-0.466	-0.292	·	·
c1cc2c3c(cccc3c1)C(N1CCCCC1)=N2	-0.91	-1.83	·	1.26	-6.84*	224*	247
O=C(CN1CCSCC1)N1CCc2[nH]c3ccc(Br)cc3c2C1	-0.62	-0.00524	25.7	-0.14	-11.2*	124*	230
COC(=O)c1[nH]c2ccc(C)cc2c1NC(=O)CCN1CCN(C2CCCCC2)CC1	-1.18	-0.2	·	0.92	-11.9*	98.8*	204
CSc1nnc(Cn2c(=O)sc3ccccc32)n1-c1ccccc1	1.12	0.286	-10.8	0.0292	1.07	·	·
CCn1c(=O)cc(OCC(=O)Nc2cccnc2)c2ccccc21	-0.98	0.025	12.1	-0.182	-1.65*	671	212
CCN(CC)c1ccc(C2C(C(=O)OC)=C(C)NC(C)=C2C(=O)OC)cc1	0.21	-1.35	10.3	-0.187	-2.74*	209*	249
CCc1cccc(C)c1NC(=O)CSc1nnc(-c2cc3cc(Br)ccc3o2)n1CC	0.41	-0.243	·	-0.751	-2.82*	584	246
COC(=O)c1ccc(CSc2nc(C)nc3c2c(=O)n(C)c(=O)n3C)o1	0.46	2.78	·	-0.0984	-2.04*	500*	242
CCOCCCn1c(=N)c(C(=O)NCc2ccc3c(c2)OCO3)cc2c(=O)n3cccc(C)c3nc21	0.29	0.653	-131.6	0.407	-10.5*	90.5*	202
